Consider 50 compounds from PubChem BioAssay AID1839 (Johns Hopkins Ion Channel Center, 2009).

Among all 2,400 compounds or so, about 220 (9.2%) were called active.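 How the source made its calls: active means signal change above the mean of dofetilide-free buffer controls plus 3 SD, so a positive margin; inactive means the rest.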 For the sample, actives were picked, then their nearest neighbours and some compounds at random.

The assay can be described thus: thallium signal changes without hERG – cell-based, CHO-K1 parental line, FluxOR thallium flux, counter-screen for hERG block protection project, confirmation (AID 1839).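 Further: compounds applied alone with no dofetilide to cells lacking hERG.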 To be noted: CHO-K1 parental cells, FluxOR thallium flux fluorescence; at 10 µM.
Take `CC(C)Oc1c(Cl)cc(CNC(C)(C)CO)cc1Cl`: the signal change vs control minus 3*SD hit threshold (margin above threshold, higher = more increase) was -26.9% (inactive).

As to `Cc1ccccc1NP(=O)(c1ccccc1)c1nc2ccccc2s1` (stereo not given), the signal change vs control minus 3*SD hit threshold (margin above threshold, higher = more increase) is -31.9% (inactive). Consider `C/C(=N/NC(=O)c1ccncc1)c1ccc2c(c1)OCO2`, for which the signal change vs control minus 3*SD hit threshold (margin above threshold, higher = more increase) is -30.7% (inactive).

On to `S=c1[nH]cnc2scc(-c3ccc(Cl)cc3)c12`, for which the signal change vs control minus 3*SD hit threshold (margin above threshold, higher = more increase) was -13.3% (inactive).

For `O=C(Nc1cccc(N=Cc2cc(Cl)cc(Br)c2O)c1)c1ccco1`, the signal change vs control minus 3*SD hit threshold (margin above threshold, higher = more increase) was -5.5% (inactive). For `S=c1nc(-c2ccccc2)[nH]c2ccc(Br)cc12`, the signal change vs control minus 3*SD hit threshold (margin above threshold, higher = more increase) was 52.8% (active).

`COc1ccc(NC(=O)C(=O)NNC(=O)c2cccs2)c(OC)c1`: the signal change vs control minus 3*SD hit threshold (margin above threshold, higher = more increase) was -7.2% (inactive). Take `O=C(COC(=O)c1cc(Br)ccc1O)Nc1cccnc1Cl`: the signal change vs control minus 3*SD hit threshold (margin above threshold, higher = more increase) was -24.7% (inactive). Next, `CCNC(=S)Nc1scc(-c2ccccc2)c1C(=O)OCC`: -20.8% (inactive).

Consider `CCOC(=O)c1sc(NC(=S)NC(=O)c2ccccc2)nc1C`, for which the signal change vs control minus 3*SD hit threshold (margin above threshold, higher = more increase) was -3.4% (inactive). With `CSc1nc(-c2ccccc2)[nH]c(=S)c1C(C)=O`, the signal change vs control minus 3*SD hit threshold (margin above threshold, higher = more increase) was 34.8% (active).

In the case of `Cc1ccc(OCC(=O)NC(=S)Nc2ccc(Br)cn2)cc1`, the signal change vs control minus 3*SD hit threshold (margin above threshold, higher = more increase) was -4.8% (inactive). Regarding `COc1ccc(-c2nc(=S)c3ccc4ccccc4c3[nH]2)cc1`, the signal change vs control minus 3*SD hit threshold (margin above threshold, higher = more increase) was 32.2% (active). For the compound `Cc1nn(C(=O)CNC(=O)c2ccccc2)c(C)c1C`, the signal change vs control minus 3*SD hit threshold (margin above threshold, higher = more increase) was -23.2% (inactive). As to `COc1cc(C2NC(=O)NC(O)(C(F)(F)F)C2C(C)=O)cc(OC)c1OC` (stereo not given), the signal change vs control minus 3*SD hit threshold (margin above threshold, higher = more increase) is -34.1% (inactive). In the case of `Cc1ccc(-c2nc3ccccc3c(=O)n2O)cc1`, the signal change vs control minus 3*SD hit threshold (margin above threshold, higher = more increase) is -12.7% (inactive). Consider `CCOc1ccc(NC(=S)NC(=O)c2ccco2)cc1`, for which the signal change vs control minus 3*SD hit threshold (margin above threshold, higher = more increase) is -15.7% (inactive). With `Cc1ccc(/C=C/C(=O)C2C(=O)c3ccccc3C2=O)cc1`, the signal change vs control minus 3*SD hit threshold (margin above threshold, higher = more increase) was 8.4% (active). Next, `CC(Oc1ccc(Br)cc1)c1nc2c3ccccc3nc(=S)n2[nH]1` (stereo not given): -25% (inactive); `CCC(=O)N1CCN(c2nc(CC)nc3sc4c(c23)CCCC4)CC1`: -56% (inactive).

On to `CCOC(=O)NC(=O)/C(C#N)=N\Nc1ccc(Cl)cc1`, for which the signal change vs control minus 3*SD hit threshold (margin above threshold, higher = more increase) was -36.7% (inactive). The value for `Cc1occc1C(=O)NNC(=S)NC(=O)COc1ccc(Cl)cc1Cl` was -23.7% (inactive); that for `Cc1cccnc1NC(=O)c1csnn1` was -24.6% (inactive). Next, `Cc1ccc(C)c2sc(NC(=O)c3nc4ccccc4s3)nc12`: -20.2% (inactive); `Cc1c(N2C(=O)/C(=C\c3ccccc3O)SC2=S)c(=O)n(-c2ccccc2)n1C`: 7.5% (active); `O=C(NC(=S)N1CCN(c2ccc(Cl)cc2[N+](=O)[O-])CC1)c1cccs1`: -23.6% (inactive). Turning to `Cc1ccc(NC(=O)CN2C(=O)S/C(=C\c3ccc(-c4cccc(C(=O)O)c4C)o3)C2=O)cc1`, the signal change vs control minus 3*SD hit threshold (margin above threshold, higher = more increase) is -30.6% (inactive). `CCC(C)(C)NC(=O)c1ccc(Sc2nncn2C)c([N+](=O)[O-])c1`: the signal change vs control minus 3*SD hit threshold (margin above threshold, higher = more increase) is -27.2% (inactive). The value for `N#CCCN(Cc1ccccc1)C(=S)NC(=O)c1ccccc1` was -30.7% (inactive); that for `CC(C1CC2CCC1C2)n1c(-c2cccs2)n[nH]c1=S` (stereo not given) was -18.6% (inactive); that for `O=c1c2cc(Br)ccc2nc(-c2ccccc2)n1O` was 5.2% (active). The value for `CCC1(c2ccccc2)NC(=S)N(c2ccc(C)cc2)N1` (stereo not given) was 48.2% (active); that for `CCOC(=O)C1=NN(C(=O)c2ccc(C)cc2)C(O)(c2ccc(Cl)cc2)C1` (stereo not given) was 50.6% (active); that for `CCCOc1ccc(C(=O)NNC(=S)NC(=O)c2ccccc2)cc1` was -44.9% (inactive).

As to `Cc1cc(C)n(-c2nc3sc4c(c3c(=O)[nH]2)CCCC4)n1`, the signal change vs control minus 3*SD hit threshold (margin above threshold, higher = more increase) is -29.7% (inactive).

Consider `Cc1c(-c2ccn[nH]2)cc(NC(=O)c2ccc(Cl)cc2)c(=O)n1N`, for which the signal change vs control minus 3*SD hit threshold (margin above threshold, higher = more increase) is -40% (inactive). Next, `CNc1nc(N)nc(OC(C(F)(F)F)C(F)(F)F)n1`: -25.1% (inactive); `Cc1nn(-c2ccccc2)c(C)c1S(=O)(=O)O`: -23.2% (inactive); `CCOc1cc(N2CCOCC2)c(OCC)cc1NC(=O)CCC1CCCC1`: -19.4% (inactive). As to `COc1ccc(N2CCN(C(=S)Nc3cccc(OC)c3)CC2)cc1`, the signal change vs control minus 3*SD hit threshold (margin above threshold, higher = more increase) was -27% (inactive).

On to `COc1cc(OC)cc(C(=O)NC(=S)N(Cc2ccccc2)C(C)C)c1`, for which the signal change vs control minus 3*SD hit threshold (margin above threshold, higher = more increase) is -1.3% (inactive). Turning to `CC(C)N(Cc1ccccc1)C(=S)NC(=O)C1(C)CC1(Cl)Cl` (stereo not given), the signal change vs control minus 3*SD hit threshold (margin above threshold, higher = more increase) is -9.7% (inactive). In the case of `O=C(O)CCCCn1c(SCc2ccccc2Cl)nc2ccsc2c1=O`, the signal change vs control minus 3*SD hit threshold (margin above threshold, higher = more increase) is -18.4% (inactive). As for `Cc1ccc(C(=O)N2CCN(c3ccccc3)CC2)cc1S(=O)(=O)N1CCCC1`, the signal change vs control minus 3*SD hit threshold (margin above threshold, higher = more increase) is -7.2% (inactive). As for `CCOc1ccc(CC(C(N)=O)C(N)=O)cc1`, the signal change vs control minus 3*SD hit threshold (margin above threshold, higher = more increase) was -32.5% (inactive).

For the compound `Cc1csc(NC(=S)NC(=O)c2ccccc2)n1`, the signal change vs control minus 3*SD hit threshold (margin above threshold, higher = more increase) is -14.7% (inactive). Next, `CCCCCCC1CCC(C(=O)N2CCOCC2)CC1` (stereo not given): -21.3% (inactive); `CCOC(=O)c1sc(=S)n2c1[nH]c(=O)c1ccc(C(=O)OC)cc12`: 27.7% (active). For `O=c1c2ccccc2nc(-c2ccc(Cl)c(Cl)c2)n1O`, the signal change vs control minus 3*SD hit threshold (margin above threshold, higher = more increase) is 20.1% (active). Turning to `O=C(Cn1nnc(-c2cccc(C(F)(F)F)c2)n1)N1CCCCCC1`, the signal change vs control minus 3*SD hit threshold (margin above threshold, higher = more increase) is -29.6% (inactive).
